D1 antagonist: antagonists of human D1 dopamine receptor; P21728; HEK293 TREx D1 cells, calcium flux, dopamine EC80; active compounds read low; activity change, negative = inhibition, % at 10 µM; hit rate 3.2% among 360,000; AID 504652; in the data active = activity change below about -30%
Target sequence (P21728 whole entry, looked up): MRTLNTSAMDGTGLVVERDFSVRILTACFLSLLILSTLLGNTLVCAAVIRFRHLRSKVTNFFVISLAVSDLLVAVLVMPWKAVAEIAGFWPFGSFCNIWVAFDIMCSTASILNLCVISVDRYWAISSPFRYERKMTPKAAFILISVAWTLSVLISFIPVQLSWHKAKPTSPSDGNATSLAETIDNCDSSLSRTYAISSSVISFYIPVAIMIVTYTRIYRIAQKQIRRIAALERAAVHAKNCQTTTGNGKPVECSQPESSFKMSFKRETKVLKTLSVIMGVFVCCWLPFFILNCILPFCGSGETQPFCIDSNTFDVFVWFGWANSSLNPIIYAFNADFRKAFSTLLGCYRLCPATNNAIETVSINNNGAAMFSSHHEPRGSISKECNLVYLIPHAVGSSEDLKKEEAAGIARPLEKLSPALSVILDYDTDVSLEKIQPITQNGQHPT
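Using tetracycline-induced force-coupled D1 Hek293 cells and a calcium dye, signals were followed for 180 s after compound, then for 180 s after EC80 dopamine, to detect inhibitors.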
D3 antag: D3 dopamine receptor (human) antagonism. P35462. D3R cells, DiscoveRx beta-arrestin luminescence, antagonist mode; active compounds read low. max response, negative = inhibition, %. hit rate 2.5% among 360,000. AID 652054; in the data active = max response below about -50%; inconclusive = no clear call, values can overlap the other calls
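Cells plated overnight at 1500 cells/well, then exposed to library compounds with dopamine controls for 90 minutes at 37 degrees C. DiscoveRx reagent added for 30–60 minutes at room temperature; luminescence read, quantitative HTS format.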
D1 agonist: activates the human D1 dopamine receptor; hit rate 1% among 360,000; P21728; AID 504660; HEK293 T-REx D1 cells, calcium flux, agonist mode; activation, % at 2 µM; in the data active = activation above about 30%
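Tetracycline-induced HEK293 TREx D1 cells, force-coupled to calcium signalling, were dye-loaded with a no-wash calcium kit. Compound was pin-added after a 10 s baseline. Fluorescence was read kinetically at 1 cycle/s for 180 s, with calcium rises flagged as agonism.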
D1 PAM: human D1 dopamine receptor positive modulation; P21728; HEK293 TREx D1 cells, calcium flux, dopamine EC20 potentiation; potentiation, % at 10 µM; hit rate 0.036% among 360,000; AID 504651; in the data active = potentiation above about 30%
DRD3 agonist: activates the human D3 dopamine receptor. P35462. D3R DiscoveRx beta-arrestin cells, luminescence, 90 min. max activation, %. hit rate 0.58% among 410,000; in the data active = max activation above about 30%
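Cells at 1500/well, incubated overnight, then treated with pinned compounds (dopamine as control) for 90 min at 37 degrees C. DiscoveRx reagent added for 30 - 60 minutes at room temperature; luminescence read.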
Each line names hits and unclear results; the compound was inactive in the other large screens; ! = not confirmed by another sample. Hits are enriched below; roughly 6% of the tested compounds scored in any of these assays.

CCC(C)C(NC(=O)OCc1ccccc1)C(=O)NC(Cc1ccc(O)cc1)C(=O)OC (stereo not drawn)	D1 agonist 62
COc1ccc(CCNC(=S)N2CCC(C(=O)c3ccc(F)cc3)CC2)cc1OC	D1 antagonist -44
CCOc1cc2c(cc1O)C(=NOC)CC1C2CCC2(C)C(O)CCC12 (stereo not drawn)	none (no result: D1 antagonist, D1 agonist, D1 PAM)
COc1ccccc1N=Cc1nc(-c2ccccc2)oc1OC(C)=O	D3 antag -55.6
CC(=O)Nc1c([N+](=O)[O-])cc2[nH]c(=O)[nH]c2c1[N+](=O)[O-]	D3 antag inconclusive
COc1ccc(-c2nc(N3CCN(S(=O)(=O)c4ccc(F)cc4)CC3)c3ccccc3n2)cc1	D1 antagonist -30.6 (no result: D3 antag, DRD3 agonist)
C=CCCC(=O)N1C[C@H]2CCN(C)[C@H]2C[C@H]1c1ccc(Br)cc1	none (no result: D1 antagonist, D1 agonist, D1 PAM)
CC(=O)Nc1ccc2[nH]c3ccccc3c2c1	none
Cc1ccc(NC(=O)c2cccc(S(=O)(=O)Nc3c(C)n(C)n(-c4ccccc4)c3=O)c2)cc1C	none (no result: D1 antagonist, D1 agonist, D1 PAM)
COc1ccc(CN(C)C(c2ccccc2)c2nnnn2-c2ccccc2C)c(OC)c1C (stereo not drawn)	none
O=C(Cc1coc2cc3c(cc12)CCC3)NC1CCCCCCC1	D1 antagonist -51
COc1ccc(OC)c(NC(=O)CC2C(=O)NCCN2C(=O)C(F)(F)F)c1 (stereo not drawn)	none (no result: D3 antag)
Cc1ccc(NC(=O)c2oc3ccc(S(=O)(=O)N4CCCCC4)cc3c2C)cc1C	D1 antagonist -31.5 (no result: D3 antag)
Cc1ccc(-n2nc3c(N4CCC(C(=O)NCCc5ccccc5)CC4)nnc(C)c3c2C)cc1	D1 antagonist -72 (no result: D3 antag)
CCCC(=O)N1CCC1(C)C(=O)Nc1ncc(C(=O)OC)s1 (stereo not drawn)	none (no result: D1 antagonist, D1 agonist, D1 PAM)
COc1ccc(CN2CCN(c3ccc(F)cc3)CC2)c(OC)c1OC	none
COc1cc([N+](=O)[O-])cc(/C=N/NC(=O)c2ccc(NC(=O)c3ccc(C)cc3)cc2)c1O	none
O=C(CSc1nc2c([nH]c3ccccc32)c(=O)n1-c1ccc(F)cc1)N1CCc2ccccc21	D1 antagonist -45 (no result: D3 antag)
COc1cc2c(cc1OC)CN(C(=O)c1ccc(S(=O)(=O)N3CCCC3)cc1)CC2	none
CCn1c(SCC(N)=O)nc2sc3c(c2c1=O)CCN(C)C3	none
CCn1cc(C(=O)N(C)c2cc(C)ccc2OC)c2cc(OC)c(OC)cc2c1=O	none
O=C(CSc1cccc2cccnc12)N/N=C/c1cccc(O)c1	none
CCOC(=O)C1CCN(Cc2ccc(OC)cc2OC)CC1	none
CN1CCCN(C(=O)c2cc3c(s2)CCCC3)CC1	D3 antag -56.3
COc1ccc(/C=C/C(=O)OCC(=O)c2ccc3c(c2)NC(=O)CO3)cc1	D1 PAM 30.2
CCOc1ccc(S(=O)(=O)Nc2ccc(C(=O)NCC(c3ccco3)N3CCCCC3)cc2)cc1 (stereo not drawn)	D1 agonist 32.8
N#CNC(=Nc1cccc(F)c1)SCc1cccc(F)c1	D1 antagonist -31.6
Nc1nonc1C(=O)NCCNCc1cc(Br)ccc1OCc1ccccc1F	D1 agonist 31
CN(C)CCN1CCN(C2CN(Cc3cn(Cc4cccc(C(F)(F)F)c4)nn3)S(=O)(=O)C2)CC1 (stereo not drawn)	D3 antag -72 (no result: D1 antagonist, D1 agonist, D1 PAM)
CCC(CC)C(=O)NCCc1ccc(S(N)(=O)=O)cc1	D1 antagonist -42
COC(=O)N1C(=O)[C@@](c2ccccc2)(C2CCCCC2)N1C(=O)OC	D3 antag -54
O=S(=O)(Nc1ccc(-c2ccc(N3CCCC3)nn2)cc1)c1ccccc1Cl	none (no result: D3 antag)
O=c1c2cc(NC(=S)NC3CC3)ccc2nc2n1CCCCC2	D1 antagonist -38
CC1=Nc2ccccc2/C1=C/c1nc(-c2ccc(C)s2)oc1O	D1 agonist 73
CCCNc1nc(C)cc(-c2cc(C(=O)NCc3ccccc3)on2)n1	D1 antagonist -30
COc1ccc(CCN=C(N)C(C)c2ccccc2)cc1OC (stereo not drawn)	none
C=CCOC(=O)COc1ccc2c3c(c(=O)oc2c1)CCCC3	none (no result: D1 antagonist, D1 agonist, D1 PAM)
Cc1cc(/C=C(\C#N)C(=O)NCc2ccco2)c(C)n1-c1cccnc1	none
N#Cc1ccc(-c2ccc(OCC(=O)Nc3cccnc3)cc2)cc1	D1 antagonist -45
FC(F)Sc1ccc(NC(=S)NC(c2ccccc2)c2ccccc2)cc1	none
O=C(CSc1nc2nccnc2c(=O)n1CCc1c[nH]c2ccccc12)Nc1ccccc1	none (no result: D3 antag)
O=C(NCc1ccc(F)cc1)C1CCN(S(=O)(=O)c2ccc(Br)s2)CC1	D1 antagonist -30
O=C(NCCc1csc(-c2cccc(F)c2)n1)c1cccs1	D1 antagonist -62 (no result: D3 antag)
CC(=O)N1CCOc2cc(S(=O)(=O)Nc3c(C)cccc3C(C)C)c(Cl)cc21	none (no result: D3 antag)
COc1ccc2c(c1)C1(C)CC(C)(C)N2C(=O)N1c1ccccc1 (stereo not drawn)	D1 agonist 56
NS(=O)(=O)c1ccc(CCNC(=O)CN2CCC(Cc3ccccc3)CC2)cc1	D1 antagonist -44
COc1ccc(NC(=O)CC(C)=O)c(OC)c1	none
O=C(NCCN1CCN(c2ccccc2)CC1)C1CCN(S(=O)(=O)c2cccc3nonc23)CC1	DRD3 agonist 41
O=C(C1CCCN(S(=O)(=O)c2cccc3nonc23)C1)N1CCC(Cc2ccccc2)CC1 (stereo not drawn)	D3 antag -53
CCOc1ccc(CNC(=O)C2CCCN(c3nn4cc(-c5ccc(OC)cc5)nc4s3)C2)cc1 (stereo not drawn)	none (no result: D3 antag)
CCN1CCN(C2=CC3=CC(=C(C#N)C#N)CCC3CC2)CC1 (stereo not drawn)	D1 agonist 590
CC(C)(C)C(=O)NCCCC(=O)O	none (no result: D1 antagonist, D3 antag, D1 agonist, D1 PAM)
COc1ccc(C)cc1NC(=O)CSc1nc(=O)[nH]c2c1CCCC2	D1 agonist 31 (no result: D1 antagonist, D3 antag)
O=S(=O)(c1ccc(OCC(O)CN2CCCCC2)cc1)N1CCOCC1 (stereo not drawn)	none
COc1ccc(OC)c(NC(=O)c2c(NCc3ccc(OC)c(OC)c3)sc3c2CCC(C)C3)c1 (stereo not drawn)	none (no result: D3 antag)
COC(=O)C(CC(=O)c1ccc(Cl)cc1)c1ccc(C(C)C)cc1 (stereo not drawn)	D1 antagonist -30
COc1ccc(Nc2ccc3cc(S(=O)(=O)N4CCCC4)ccc3n2)cc1Cl	none (no result: D3 antag)
CNC(=O)c1sc2ncccc2c1-n1cccc1	none (no result: D3 antag)
O=C(CN1CCN(c2ccccc2)CC1)c1ccc2cc[nH]c2c1	D1 antagonist -36, D3 antag -63
Cc1ccc(Cn2nnnc2CN2CCC(NC(=O)c3ccc(Br)cc3)CC2)cc1	D3 antag -65
CCCCNC(=O)C1(C)CCN1C(=O)c1cc(C)n(C(C)(C)C)n1 (stereo not drawn)	none (no result: D1 antagonist, D1 agonist, D1 PAM)
CCOC(=O)C1CCN(S(=O)(=O)c2cc(Br)cc3c2N(C(=O)CC)CC3)CC1	none (no result: D3 antag)
O=c1n(Cc2ccc([N+](=O)[O-])cc2)c2ccccc2c2nc(-c3ccccc3)nn12	DRD3 agonist 52.5 (no result: D3 antag)
COc1ccc(-n2nc3c(N4CCC(C(=O)NCCc5ccccc5)CC4)nnc(C)c3c2C)cc1	none (no result: D3 antag)
CCOc1ccc2c(c1)-c1c(ssc1=S)C(C)(C)N2C	D3 antag -52

Compound activity: PubChem, National Center for Advancing Translational Sciences (NCATS)
